{"source": "the supplement of paper PMC11001985", "note": "Values without a mark were called inactive."}
{"compound": "C#CCNC(=O)CCSSCCC(=O)NCCc1ccc(C=O)c(C=O)c1", "test": "lysine labeling ratio R10:1 (500 µM / 50 µM probe), SILAC-ABPP in living cells; higher = lower intrinsic lysine reactivity toward the probe, active = 2 or less", "details": "HeLa; probe concentrations 500 vs 50 µM", "outline": "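Measurements came from LC-MS/MS on a TIMS-TOF Pro of mixed SILAC light and heavy HeLa lysates after click to biotin-azide, trypsin digestion, neutravidin capture, DTT release and alkylation. Before lysis, the living cells sat in PBS at room temperature with 50 µM or 500 µM of an alkyne-tagged, disulfide-linked lysine probe, and labels were swapped forward and reverse. R per lysine is the median across both swap directions of the filtered median high-probe/low-probe MS1 peptide ratio. The cap is 20.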"}
{"target": "PDIA3 (lysine site: K104) (UniProt P30101)", "lysine labeling ratio R10:1": "1.07 (active)"}
{"target": "CELSR2 (lysine site: K2183) (UniProt Q9HCU4)", "lysine labeling ratio R10:1": 4.05}
{"target": "RPL22 (lysine site: K107) (UniProt P35268)", "lysine labeling ratio R10:1": 2.29}
{"target": "NEGR1 (lysine site: K180) (UniProt Q7Z3B1)", "sequence (Q7Z3B1 whole entry, looked up)": "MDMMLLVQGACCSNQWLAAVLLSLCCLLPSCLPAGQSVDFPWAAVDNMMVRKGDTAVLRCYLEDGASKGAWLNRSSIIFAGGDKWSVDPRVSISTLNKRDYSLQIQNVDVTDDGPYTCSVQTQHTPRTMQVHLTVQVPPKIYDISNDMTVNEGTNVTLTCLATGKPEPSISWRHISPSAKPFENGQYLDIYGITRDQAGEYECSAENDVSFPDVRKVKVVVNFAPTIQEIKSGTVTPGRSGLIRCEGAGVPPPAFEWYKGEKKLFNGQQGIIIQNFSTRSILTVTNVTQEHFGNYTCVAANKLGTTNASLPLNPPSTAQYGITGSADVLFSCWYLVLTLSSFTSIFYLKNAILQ", "lysine labeling ratio R10:1": "1.72 (active)"}
{"target": "UniProt P62249 (lysine site: K130)", "lysine labeling ratio R10:1": 4.97}
{"target": "ECE1 (lysine site: K177) (UniProt P42892)", "lysine labeling ratio R10:1": 7.91}
{"target": "UniProt P60866 (lysine site: K8)", "lysine labeling ratio R10:1": 2.33}
{"target": "THRAP3 (lysine site: K346) (UniProt Q9Y2W1)", "lysine labeling ratio R10:1": 2.43}
{"target": "ROBO1 (lysine site: K232) (UniProt Q9Y6N7)", "lysine labeling ratio R10:1": 5.29}
{"target": "UniProt P02768 (lysine site: K499)", "lysine labeling ratio R10:1": 7.98}
{"target": "LAMC1 (lysine site: K1567) (UniProt P11047)", "lysine labeling ratio R10:1": "1.42 (active)"}
{"target": "CACNA2D1 (lysine site: K842) (UniProt P54289)", "lysine labeling ratio R10:1": 4.24}
{"target": "VPS35 (lysine site: K515) (UniProt Q96QK1)", "lysine labeling ratio R10:1": "1.25 (active)"}
{"target": "ATP1B1 (lysine site: K111) (UniProt P05026)", "lysine labeling ratio R10:1": 2.14}
{"target": "FLNB (lysine site: K1221) (UniProt O75369)", "lysine labeling ratio R10:1": 3.74}
{"target": "UniProt Q16363 (lysine site: K1723)", "lysine labeling ratio R10:1": 2.13}
{"target": "SLC25A5 (lysine site: K63) (UniProt P05141)", "sequence (P05141 whole entry)": "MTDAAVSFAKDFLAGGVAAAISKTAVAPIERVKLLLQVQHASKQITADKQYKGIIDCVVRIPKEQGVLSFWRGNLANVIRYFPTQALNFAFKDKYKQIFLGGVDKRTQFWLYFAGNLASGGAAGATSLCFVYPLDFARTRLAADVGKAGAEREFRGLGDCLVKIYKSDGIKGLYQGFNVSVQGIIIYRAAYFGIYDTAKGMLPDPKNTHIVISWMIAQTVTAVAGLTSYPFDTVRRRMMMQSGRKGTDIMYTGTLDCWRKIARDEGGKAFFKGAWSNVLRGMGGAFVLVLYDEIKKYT", "lysine labeling ratio R10:1": 3.19}
{"target": "MYH9 (lysine site: K1392) (UniProt P35579)", "sequence (P35579 whole entry)": "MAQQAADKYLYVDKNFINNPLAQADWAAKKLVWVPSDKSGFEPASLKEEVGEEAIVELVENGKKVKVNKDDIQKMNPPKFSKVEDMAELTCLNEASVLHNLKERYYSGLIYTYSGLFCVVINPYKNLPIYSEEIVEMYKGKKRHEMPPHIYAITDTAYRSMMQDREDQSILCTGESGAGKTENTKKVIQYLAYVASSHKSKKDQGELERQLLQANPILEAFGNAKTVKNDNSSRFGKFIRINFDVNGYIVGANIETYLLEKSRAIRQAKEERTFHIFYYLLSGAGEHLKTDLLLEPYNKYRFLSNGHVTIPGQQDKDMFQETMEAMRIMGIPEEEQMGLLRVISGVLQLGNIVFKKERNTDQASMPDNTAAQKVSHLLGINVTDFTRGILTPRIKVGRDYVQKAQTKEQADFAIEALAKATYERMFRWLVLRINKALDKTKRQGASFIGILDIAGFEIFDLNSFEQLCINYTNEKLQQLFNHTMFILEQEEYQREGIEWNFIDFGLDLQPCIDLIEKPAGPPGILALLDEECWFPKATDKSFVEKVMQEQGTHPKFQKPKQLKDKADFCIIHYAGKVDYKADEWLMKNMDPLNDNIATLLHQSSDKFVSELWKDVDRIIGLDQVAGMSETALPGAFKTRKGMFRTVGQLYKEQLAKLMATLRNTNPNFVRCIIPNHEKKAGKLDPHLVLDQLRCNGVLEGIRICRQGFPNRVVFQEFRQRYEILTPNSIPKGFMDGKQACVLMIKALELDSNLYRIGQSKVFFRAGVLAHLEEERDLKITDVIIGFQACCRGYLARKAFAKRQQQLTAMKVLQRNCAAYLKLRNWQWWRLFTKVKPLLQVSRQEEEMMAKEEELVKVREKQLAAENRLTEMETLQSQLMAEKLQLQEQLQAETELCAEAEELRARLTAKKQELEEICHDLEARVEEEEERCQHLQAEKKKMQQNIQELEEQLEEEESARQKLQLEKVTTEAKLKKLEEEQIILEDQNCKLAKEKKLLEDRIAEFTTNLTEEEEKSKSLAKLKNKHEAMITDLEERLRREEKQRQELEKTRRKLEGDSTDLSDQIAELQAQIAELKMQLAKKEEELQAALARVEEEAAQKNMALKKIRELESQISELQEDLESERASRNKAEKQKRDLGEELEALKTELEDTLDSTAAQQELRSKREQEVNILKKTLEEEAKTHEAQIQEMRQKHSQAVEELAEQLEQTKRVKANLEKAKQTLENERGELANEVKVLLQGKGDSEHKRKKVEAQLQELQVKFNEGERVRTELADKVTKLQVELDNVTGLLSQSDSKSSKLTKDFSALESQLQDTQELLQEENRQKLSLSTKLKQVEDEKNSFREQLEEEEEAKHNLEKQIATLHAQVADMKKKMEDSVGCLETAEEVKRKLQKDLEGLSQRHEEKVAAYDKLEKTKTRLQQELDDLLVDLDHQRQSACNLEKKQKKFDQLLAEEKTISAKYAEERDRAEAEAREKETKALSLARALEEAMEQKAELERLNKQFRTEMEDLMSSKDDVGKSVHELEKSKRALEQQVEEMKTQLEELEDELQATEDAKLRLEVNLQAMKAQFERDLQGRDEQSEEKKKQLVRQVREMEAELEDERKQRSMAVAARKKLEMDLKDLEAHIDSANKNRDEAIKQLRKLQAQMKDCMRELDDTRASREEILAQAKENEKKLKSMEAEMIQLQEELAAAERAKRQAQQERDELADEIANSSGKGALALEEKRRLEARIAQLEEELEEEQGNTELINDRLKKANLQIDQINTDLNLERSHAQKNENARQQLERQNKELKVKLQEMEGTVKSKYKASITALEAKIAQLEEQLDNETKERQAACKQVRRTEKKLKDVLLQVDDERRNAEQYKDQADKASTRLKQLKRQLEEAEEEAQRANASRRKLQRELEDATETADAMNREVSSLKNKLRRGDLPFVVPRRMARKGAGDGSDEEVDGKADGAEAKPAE", "lysine labeling ratio R10:1": "1.15 (active)"}
{"target": "KIAA1549 (lysine site: K1195) (UniProt Q9HCM3)", "sequence (Q9HCM3 whole entry)": "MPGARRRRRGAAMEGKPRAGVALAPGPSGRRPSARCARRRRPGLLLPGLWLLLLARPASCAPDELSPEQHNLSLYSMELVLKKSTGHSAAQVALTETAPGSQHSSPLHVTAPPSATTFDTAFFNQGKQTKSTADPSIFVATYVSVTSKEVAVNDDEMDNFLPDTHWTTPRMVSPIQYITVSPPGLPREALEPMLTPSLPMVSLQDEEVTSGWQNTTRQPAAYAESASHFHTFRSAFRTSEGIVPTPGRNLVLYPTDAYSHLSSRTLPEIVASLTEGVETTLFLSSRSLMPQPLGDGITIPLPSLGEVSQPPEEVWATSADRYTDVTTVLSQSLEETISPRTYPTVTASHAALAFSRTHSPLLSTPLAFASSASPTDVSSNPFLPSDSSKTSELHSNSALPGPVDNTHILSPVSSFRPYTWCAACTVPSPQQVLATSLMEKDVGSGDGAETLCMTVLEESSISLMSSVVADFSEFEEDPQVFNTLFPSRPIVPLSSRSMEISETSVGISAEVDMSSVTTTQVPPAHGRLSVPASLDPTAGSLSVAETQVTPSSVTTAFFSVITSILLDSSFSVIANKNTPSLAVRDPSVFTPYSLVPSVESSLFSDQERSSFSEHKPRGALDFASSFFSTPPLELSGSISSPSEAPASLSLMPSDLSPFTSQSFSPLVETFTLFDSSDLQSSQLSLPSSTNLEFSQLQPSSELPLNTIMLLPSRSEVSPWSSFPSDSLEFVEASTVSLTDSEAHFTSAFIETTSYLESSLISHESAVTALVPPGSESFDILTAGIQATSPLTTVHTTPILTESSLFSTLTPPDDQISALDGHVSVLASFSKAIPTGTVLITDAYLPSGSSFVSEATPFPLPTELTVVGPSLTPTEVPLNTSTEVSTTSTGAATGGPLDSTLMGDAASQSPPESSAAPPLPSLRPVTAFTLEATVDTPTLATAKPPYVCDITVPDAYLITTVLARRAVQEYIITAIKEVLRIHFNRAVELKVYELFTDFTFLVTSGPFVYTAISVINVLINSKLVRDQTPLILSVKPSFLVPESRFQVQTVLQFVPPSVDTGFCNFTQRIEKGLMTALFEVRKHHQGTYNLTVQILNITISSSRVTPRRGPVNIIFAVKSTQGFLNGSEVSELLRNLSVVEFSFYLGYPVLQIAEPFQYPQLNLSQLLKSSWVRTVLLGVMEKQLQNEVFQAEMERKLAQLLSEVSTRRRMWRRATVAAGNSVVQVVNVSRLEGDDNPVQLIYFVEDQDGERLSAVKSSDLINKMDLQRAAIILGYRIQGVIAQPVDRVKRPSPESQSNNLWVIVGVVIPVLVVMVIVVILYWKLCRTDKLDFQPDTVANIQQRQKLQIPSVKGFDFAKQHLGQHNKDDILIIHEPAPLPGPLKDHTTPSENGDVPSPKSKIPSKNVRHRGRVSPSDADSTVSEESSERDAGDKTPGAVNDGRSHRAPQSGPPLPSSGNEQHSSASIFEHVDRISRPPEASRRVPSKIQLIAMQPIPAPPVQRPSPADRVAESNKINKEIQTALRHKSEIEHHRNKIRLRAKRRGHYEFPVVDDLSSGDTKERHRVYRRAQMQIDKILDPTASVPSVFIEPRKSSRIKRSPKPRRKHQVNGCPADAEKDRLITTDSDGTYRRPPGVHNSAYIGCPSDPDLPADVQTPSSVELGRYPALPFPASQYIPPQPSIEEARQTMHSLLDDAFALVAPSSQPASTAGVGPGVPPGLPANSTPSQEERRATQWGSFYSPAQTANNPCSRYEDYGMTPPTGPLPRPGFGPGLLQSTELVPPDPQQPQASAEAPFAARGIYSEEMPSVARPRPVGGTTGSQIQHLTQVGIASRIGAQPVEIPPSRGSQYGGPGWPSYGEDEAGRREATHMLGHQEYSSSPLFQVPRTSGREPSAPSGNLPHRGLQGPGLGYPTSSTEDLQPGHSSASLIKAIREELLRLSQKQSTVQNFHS", "lysine labeling ratio R10:1": 2.77}
{"target": "EEF1G (lysine site: K241) (UniProt P26641)", "lysine labeling ratio R10:1": "1.4 (active)"}
{"target": "CCT5 (lysine site: K214) (UniProt P48643)", "sequence (P48643 whole entry)": "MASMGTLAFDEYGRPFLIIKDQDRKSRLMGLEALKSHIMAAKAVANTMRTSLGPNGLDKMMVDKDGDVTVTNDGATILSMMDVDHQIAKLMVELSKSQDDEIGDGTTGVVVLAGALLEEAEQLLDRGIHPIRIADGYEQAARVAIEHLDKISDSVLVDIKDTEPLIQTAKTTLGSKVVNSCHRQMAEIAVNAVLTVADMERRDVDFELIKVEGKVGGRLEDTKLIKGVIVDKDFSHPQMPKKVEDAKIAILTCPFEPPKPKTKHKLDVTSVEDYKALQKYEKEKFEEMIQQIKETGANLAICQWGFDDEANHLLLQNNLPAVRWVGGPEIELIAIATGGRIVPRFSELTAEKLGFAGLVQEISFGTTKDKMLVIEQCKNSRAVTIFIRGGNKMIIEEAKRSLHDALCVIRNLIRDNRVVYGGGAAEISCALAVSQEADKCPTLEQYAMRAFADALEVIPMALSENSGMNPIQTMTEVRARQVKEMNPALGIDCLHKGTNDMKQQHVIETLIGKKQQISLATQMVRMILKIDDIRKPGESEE", "lysine labeling ratio R10:1": "1.21 (active)"}
{"target": "STOML2 (lysine site: K254) (UniProt Q9UJZ1)", "lysine labeling ratio R10:1": 5.22}
